{"source": "PubChem BioAssay AID435019", "about": "(Southern Research Specialized Biocontainment Screening …, 2010)", "note": "About 1,200 (52%) of roughly 2,300 compounds were called active. So high a share suggests a set chosen from earlier hits. The list shows a part of the results. Measured potencies and affinities stand elsewhere. Values without a mark were called inactive. How the calls were made is not given here.", "data": [{"assay": "mammalian cell cytotoxicity, dose response, cytotoxicity control for M. tuberculosis inhibitor project (AID 435019);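 further: 0% = background wells and 100% = vehicle-treated cells; lower values mean fewer viable cells so more cytotoxicity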", "details": "cytotoxicity counter-screen; series mostly up to 40 µM; viability: at the top concentration", "units": {"viability": "%"}, "values": [{"smiles": "Cn1c(SCc2ccccc2)nc(N)c(N=O)c1=O", "viability": 90.2}, {"smiles": "CCOc1ccc(N=CNc2ccc(OCC)cc2)cc1", "viability": 102}, {"smiles": "CCOc1ccc(NC(=O)CSc2cn[nH]n2)cc1", "viability": 97.2}, {"smiles": "Cc1ccc(C(=O)N/N=C/C=C/c2ccccc2)cc1", "viability": 99.6}, {"smiles": "COc1ccc(OCCCC(=O)OC(C)C(=O)Nc2ccccc2[N+](=O)[O-])cc1", "note": "(stereo not given)", "viability": 99.7}, {"smiles": "CCOC(=O)COn1c2c(c3c4no[n+]([O-])c4ccc31)CCCC2", "viability": 92.7}, {"smiles": "Cc1cc(O)c(/C=N/Nc2cccc(Cl)c2)c(=O)o1", "viability": 93.5}, {"smiles": "Cc1cc(=O)n2[nH]c(Nc3cccc(Cl)c3)nc2n1", "viability": 83.3}, {"smiles": "COc1ccc(N2C(=O)C(Cl)=C(Nc3ccccc3O)C2=O)cc1", "viability": 81}, {"smiles": "Nc1cnc(-c2ccccc2)nc1Cl", "viability": 84.9}, {"smiles": "COc1ccc2[nH]c(=O)c(CNc3cccc(C)c3)cc2c1", "viability": 90.8}, {"smiles": "c1nc2n(n1)C1=C(CCCC1)C1(CCCCC1)N2", "viability": 88.2}, {"smiles": "O=c1oc(-c2ccccc2[N+](=O)[O-])nc2ccccc12", "viability": 99}, {"smiles": "CCOC(=O)c1ccc(NC(=S)NCCc2ccc(F)cc2)cc1", "viability": 90.5}, {"smiles": "O=C(CCSc1ccc(Cl)cc1)NC12CC3CC(CC(C3)C1)C2", "viability": 85.2}, {"smiles": "Cc1ccc(CN2C3CCCC2CC(NC(=S)NCc2ccccc2)C3)cc1", "note": "(stereo not given)", "viability": 80.5}, {"smiles": "O=C(Oc1ccccc1)c1ccccc1OS(=O)(=O)c1ccccc1", "viability": 92.2}, {"smiles": "Cc1cc(N2CCN(C(=O)Nc3ccccc3C#N)CC2)c2ccccc2n1", "viability": 87.4}, {"smiles": "COc1cc(/C=C2\\C(=O)N(c3ccc(S(N)(=O)=O)cc3)N=C2C)ccc1OC(=O)c1ccco1", "viability": 95.2}, {"smiles": "CSc1nsc(SCC(=O)Nc2ccc(F)cc2F)n1", "viability": 91.6}, {"smiles": "CC(OC(=O)c1cnc2ccccc2n1)c1ccccc1Cl", "note": "(stereo not given)", "viability": 94.4}, {"smiles": "Cc1nc(N2CCN(c3ccccn3)CC2)c2c(C)c(C(=O)N3CCN(c4ccc(F)cc4)CC3)sc2n1", "viability": 81.2}, {"smiles": "CCOc1ccc(-n2c(O)c(/C=N/Nc3nnc(C)c(=O)[nH]3)c3ccccc3c2=O)cc1", "viability": 85.7}, {"smiles": "CCOc1ccc(NC(C)c2cc(Cl)ccc2O)cc1", "note": "(stereo not given)", "viability": 89.1}, {"smiles": "CCc1ccc(Nc2n[n+](C)c(-c3ccncc3)s2)cc1", "viability": 89.4}, {"smiles": "Cc1nc2ccc(NC(=O)c3ccc([N+](=O)[O-])cc3[N+](=O)[O-])cc2s1", "viability": 99.5}, {"smiles": "Cc1ccc(C(=O)Nc2ccc3c4c(cccc24)CC3)cc1[N+](=O)[O-]", "viability": 89.8}, {"smiles": "O=C1c2ccccc2CC1Sc1nnc(-c2ccncc2)o1", "note": "(stereo not given)", "viability": 97.9}, {"smiles": "CC(C)NCC(O)c1ccc(O)c(O)c1", "note": "(stereo not given)", "viability": 97.2}, {"smiles": "CSc1ccccc1C(=O)NC1CCSc2ccccc21", "note": "(stereo not given)", "viability": 93.4}, {"smiles": "CON(C)c1nc(C2CCCCC2)c2cc(C)ccc2n1", "viability": 82.3}, {"smiles": "Cc1ccc(C)c(N/C(N)=N/c2nc(C)cc(C)n2)c1", "viability": 80.5}, {"smiles": "C/C=C(\\C)C(=O)Nc1cccc(C2=NOC3(C2)C[C@H](C(N)=O)N(C(=O)c2cc([N+](=O)[O-])cc([N+](=O)[O-])c2)C3)c1", "note": "(stereo not given in full)", "viability": 99.2}, {"smiles": "CC(C)CCNC(=O)C(c1ccc(O)cc1)N(C(=O)C1COc2ccccc2O1)c1cccc(O)c1", "note": "(stereo not given)", "viability": 87.2}, {"smiles": "CCOC(=O)COc1ccc(/C=C2\\NC(=S)N(CC)C2=O)cc1", "viability": 90.3}, {"smiles": "Cc1cc2c(ccc3c2no[n+]3[O-])nn1", "viability": 107}, {"smiles": "O=C(c1ccc(-c2cccc(C(F)(F)F)c2)o1)N1CCN(c2ccccc2O)CC1", "viability": 98.3}, {"smiles": "CCOC(=O)C(C)Oc1ccc(OCc2ccccc2)cc1", "note": "(stereo not given)", "viability": 93.8}, {"smiles": "COC(=O)C(C)Oc1ccc2c(c1)O/C(=C\\c1ccco1)C2=O", "note": "(stereo not given)", "viability": 95.4}, {"smiles": "Cn1ccnc1-c1nnn(-c2ccc(Cl)c(Cl)c2)n1", "viability": 101}, {"smiles": "CC12CCC(=O)N1C(C(=O)Nc1ccc(SC(F)F)cc1)CS2", "note": "(stereo not given)", "viability": 97.2}, {"smiles": "CCn1cnc2sc(C(=O)Oc3ccc(Br)cc3)c(C)c2c1=O", "viability": 90.1}, {"smiles": "COc1ccc(NC(=O)CN(C)C(=O)c2n[nH]c3ccccc23)cc1", "viability": 87.4}, {"smiles": "COc1ccccc1C1CC(c2ccc(Cl)cc2)Nc2ncnn21", "note": "(stereo not given)", "viability": 80.5}, {"smiles": "CCN(CC)S(=O)(=O)c1cc(C(=O)Oc2cccc(-c3cnc4ccccc4n3)c2)ccc1Br", "viability": 93.8}, {"smiles": "Cc1ccc(-c2ccc(C3C(C#N)=C(N)Oc4n[nH]c(C)c43)o2)cc1", "note": "(stereo not given)", "viability": 86.2}, {"smiles": "CCc1nnc(N/N=C/c2cc(C)c(C)cc2C)n1N", "viability": 98.8}, {"smiles": "COc1ccc(-c2nnn(CC(=O)OC3CCCCC3)n2)cc1OC", "viability": 102}, {"smiles": "CO[C@@H]1[C@@H](OC(N)=O)[C@@H](O)C(Oc2ccc3c(O)c(NC(=O)c4ccc(O)c(CC=C(C)C)c4)c(=O)oc3c2C)OC1(C)C", "note": "(stereo not given in full)", "viability": 86.3}, {"smiles": "O=Cc1ccc2noc(-c3ccc(Cl)cc3)c2c1", "viability": 94.2}, {"smiles": "O=C(COC(=O)C1=COCCO1)NCc1ccc(Cl)cc1", "viability": 93.8}, {"smiles": "O=S1(=O)CCC(N=Cc2ccc(-c3ccc(Cl)cc3)o2)C1", "note": "(stereo not given)", "viability": 86.9}, {"smiles": "Cc1cc(C)c2c(CN3CCN(Cc4ccccc4)CC3)cc(=O)oc2c1C", "viability": 84.9}, {"smiles": "Cc1ccc2[nH]c3c(c2c1)CN(C(=O)CN1CCN(c2ccccn2)CC1)CC3", "viability": 82.1}, {"smiles": "Cc1ccc2cc(C)c(N3CCN(c4ccccn4)CC3)nc2c1", "viability": 86}, {"smiles": "C#CCOCCOCCOCCNc1nc(N2CCN(C(=O)C(Cc3ccc(O)cc3)n3cc(C(N)CC(C)C)nn3)CC2)nc(N2CCN(C(=O)C(Cc3cc4ccccc4[nH]3)n3cc(C(N)Cc4ccc(O)cc4)nn3)CC2)n1", "note": "(stereo not given)", "viability": 95.6}, {"smiles": "CC1(C)CN(c2ccccc2)N(C(=O)c2ccc(C#N)cc2)C1=O", "viability": 88.7}, {"smiles": "CCOc1ccc(-n2cc(-c3ccccc3)c3c(=O)[nH]cnc32)cc1", "viability": 84.8}, {"smiles": "CCOc1ccc(N2CC(=O)Nc3ccccc3NCC2=O)cc1", "viability": 89.6}, {"smiles": "Cc1ccccc1-c1nc2cc(N)ccc2o1", "viability": 89.9}, {"smiles": "O=C([O-])c1ccccc1-[n+]1c(-c2ccccc2)cc(-c2ccccc2)cc1-c1ccccc1", "viability": 101}, {"smiles": "Cc1nc(-c2ccc(Cl)cc2)sc1C1(C)CC(c2ccc(C#N)cc2)=NO1", "note": "(stereo not given)", "viability": 88.5}, {"smiles": "CCOc1cc(C(=O)OCc2ccc(C(=O)OC)o2)cc(Br)c1OC", "viability": 96.5}, {"smiles": "Cc1ccc(-c2ccnc(=S)[nH]2)cc1", "viability": 97.5}, {"smiles": "CC12CN3CCN(CC(C3)/C1=N\\NC(=O)Nc1cccc(Cl)c1)C2", "viability": 99.4}, {"smiles": "CNC(CC(C)C)C(=O)NC1C(=O)NC(CC(N)=O)C(=O)NC2C(=O)NC3C(=O)NC(C(=O)NC(C(=O)O)c4cc(O)cc(O)c4-c4cc3ccc4O)C(O)c3ccc(c(Cl)c3)Oc3cc2cc(c3OC2OC(CO)C(O)C(O)C2OC2C[C@](C)(N)C(O)C(C)O2)Oc2ccc(cc2Cl)C1O", "note": "(stereo not given in full)", "viability": 95.1}, {"smiles": "COc1cc(C)ccc1S(=O)(=O)N1CCN(C23CC4CC(CC(C4)C2)C3)CC1", "viability": 87}, {"smiles": "Brc1ccc(-c2nc3ncccn3c2Nc2ccc3c(c2)OCCO3)o1", "viability": 96.2}, {"smiles": "COC(=O)[C@@H](NC(=O)O[C@@H]1C(=O)c2ccc(OC)cc2O[C@H]1c1cccc(C(F)(F)F)c1)C(C)C", "viability": 84.6}, {"smiles": "Cc1ccn2nc(S(=O)(=O)Nc3c(F)cccc3F)nc2n1", "viability": 97.5}, {"smiles": "Cc1ccc(OC(=O)CCN2C(=O)c3ccccc3C2=O)cc1C", "viability": 95.1}, {"smiles": "O=[N+]([O-])c1ccc(N2CCCCC2)s1", "viability": 94.7}, {"smiles": "Cc1ccc(C)c(C2C(=O)c3ccccc3C2=O)c1", "viability": 99.8}, {"smiles": "NN(Cc1ccccc1)C(=S)Nc1ccc(Cl)c(Cl)c1", "viability": 87.4}, {"smiles": "C=C(C)C1Cc2c(C)nn(-c3nc(C)cc(C)n3)c2C1", "note": "(stereo not given)", "viability": 82.5}, {"smiles": "O=C(/C=C/c1ccccc1)N1CCN(CCN2C(=O)c3cccc4cccc(c34)C2=O)CC1", "viability": 84.9}, {"smiles": "COc1ccc(C(=O)NNc2ccccc2)cc1OC", "viability": 86.6}, {"smiles": "O=C(CSC1=Nc2ccccc2C2=NC(c3ccccc3)C(=O)N12)NC1CCCCC1", "note": "(stereo not given)", "viability": 92.2}, {"smiles": "CN1C(=O)CC(c2ccccc2)C1=O", "note": "(stereo not given)", "viability": 95.7}, {"smiles": "c1ccc(NNC2=NCCCCC2)cc1", "viability": 94.5}, {"smiles": "COc1cc(/C=C/c2cc[n+](C)cc2)ccc1OCC(=O)Nc1ccc(Cl)c(Cl)c1", "viability": 96}, {"smiles": "COC(=O)c1ccc(NC(=S)NC(=O)C2CCC2)cc1", "viability": 96.1}, {"smiles": "CC1(c2ccc(Cl)c(Cl)c2)NC(=S)N2C1NC(=S)N2c1ccccc1", "note": "(stereo not given)", "viability": 91.4}, {"smiles": "Cc1cc(-c2ccc(Cl)cc2)c2cnn(C(C)C)c2n1", "viability": 88.4}, {"smiles": "Cc1ccc(-c2nc3ccsc3c(=O)o2)cc1", "viability": 88.2}, {"smiles": "COC(=O)C(C)Oc1ccc(-c2nccc(-c3ccccn3)n2)cc1", "note": "(stereo not given)", "viability": 102}, {"smiles": "CCCCSCCCNC(=O)c1cn(CC)c2ccc(S(=O)(=O)N3CCOCC3)cc2c1=O", "viability": 92.9}, {"smiles": "COc1ccc(C(=O)C[n+]2ccc3c(c2)nc(-c2cc(OC)c(OC)cc2OC)n3C)cc1", "viability": 101}, {"smiles": "Nc1nc(CN2CCN(c3ccccc3F)CC2)nc(N2CCCc3ccccc32)n1", "viability": 91.2}, {"smiles": "CCCc1cc(-c2nc(-c3ccc(Br)cc3)cs2)ccn1", "viability": 87.4}, {"smiles": "CC(=O)c1cccc(NC(=O)C2C3C=CC(C3=C(c3ccccc3)c3ccccc3)C2C(=O)O)c1", "note": "(stereo not given)", "viability": 95.7}, {"smiles": "COc1cccc(C(=O)NC2CC3CCCC(C2)N3CC(=O)Nc2ccc(N(C)C)cc2)c1", "note": "(stereo not given)", "viability": 82.4}, {"smiles": "CCOc1ccc(NC(=O)CSc2nc(O)c(C)c(=O)n2-c2ccc(F)cc2)cc1", "viability": 91.2}, {"smiles": "Cc1ccc2c(c1)c1c3n2CCN=C3CCC1", "viability": 87.1}, {"smiles": "CC(C)Nc1nc(NC(C)C)nc(N(C)N)n1", "viability": 91.6}, {"smiles": "CCOc1cccc(C=Nc2cc(C)cc(C)c2O)c1O", "viability": 96.3}, {"smiles": "O=[N+]([O-])c1cc(-c2ccc(/C=N\\n3cnnc3)o2)cc([N+](=O)[O-])c1", "viability": 91.3}, {"smiles": "O=[N+]([O-])c1ccc(-c2ccc(/C=N/c3c(-c4ccco4)nc4ccccn34)o2)cc1", "viability": 90.6}, {"smiles": "CCCCCC1CC(CC(=O)NC(=S)Nc2ccc([N+](=O)[O-])cc2)C(=O)O1", "note": "(stereo not given)", "viability": 92.9}, {"smiles": "COc1ccc(-c2ccc(C#N)c(SCC(=O)OCc3ccccc3)n2)cc1OC", "viability": 88.4}, {"smiles": "CCOC(=O)C(C)Sc1ncnc2c1nnn2-c1ccc(F)cc1", "note": "(stereo not given)", "viability": 94.5}, {"smiles": "CC1(C)C2CCC1(C)C(OCC[N+](C)(C)CC(=O)OC1CCCCC1)C2", "note": "(stereo not given)", "viability": 101}, {"smiles": "CC(=O)CCSc1ncnc2sc(-c3ccccc3)cc12", "viability": 89.4}, {"smiles": "Nn1c(SCc2ccccc2)nc2ccccc21", "viability": 91.9}, {"smiles": "COC(=O)CCc1nc2c(C#N)c(-c3ccc(Cl)cc3)ccn2n1", "viability": 99.9}]}]}
